# L3MBTL1 inh = blocks human L3MBTL1 | Q9Y468 | AlphaScreen L3MBTL1–H3K9me1 peptide binding | Potency, µM (top dose mostly 57.1 µM), without a hit: at the highest dose activity, negative = inhibition, hits mostly inhibitors | actives 0.66% (n = 230,000); note: % is set by controls: 0 for no effect and ±100 for the full control effect; nearly all actives have a fitted effect of over 60% in size
#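 Read-out is AlphaScreen signal from streptavidin donor and nickel chelate acceptor beads (10 ug/mL final each) bridging L3MBTL1 (50 nM) and biotinylated K9-monomethylated H3(1-15) peptide (75 nM), after 30 min compound exposure at room temperature.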
# Sfp inh = blocks B. subtilis Sfp PPTase activity | Q9F4F7 | Biochemical Sfp PPTase activity, qHTS | Potency, µM, for inactives: largest response in the series, negative = inhibition, hits mostly inhibitors | actives 3.5% (n = 310,000) | AID 1490;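 note: the enzyme is Sfp with the accession as filed and its product quenches rhodamine fluorescence; 0% = enzyme reaction without inhibitor and -100% = no enzyme wells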
#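 Buffer: 50 mM Hepes-Na pH 7.6, 10 mM MgCl2, 0.01% Nonidet P-40, 0.01% BSA. Enzyme 15 nM, pre-exposed to compound 15 min; substrates then added and fluorescence change tracked over 30 min.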
# HP1b binding inh = HP1-beta chromodomain-methylated histone interaction inhibition; AlphaScreen HP1-beta / biotin-H3K9me3 peptide binding; AID 540317; actives 0.56% (n = 390,000); Potency, µM (top dose mostly 114 µM), inactives show at the top dose activity change, negative = inhibition, hits mostly inhibitors; note: nearly all actives have a fitted effect of over 70% in size
# Target sequence (P83916 whole entry, looked up): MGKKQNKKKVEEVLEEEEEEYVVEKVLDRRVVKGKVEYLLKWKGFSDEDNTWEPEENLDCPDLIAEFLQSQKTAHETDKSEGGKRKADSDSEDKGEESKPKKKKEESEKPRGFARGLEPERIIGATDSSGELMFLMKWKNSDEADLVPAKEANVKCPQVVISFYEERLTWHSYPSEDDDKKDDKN
#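 Compound inhibition of the preformed complex between 50 nM HP1-beta and 50 nM biotinylated H3K9me3 peptide was read by AlphaScreen. Buffer was PBS pH 7.4 with 0.01% Tween-20. Incubations ran 30 min at room temperature, with 10 ug/mL donor/acceptor beads.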
# BAZ2B inh = blocks human BAZ2B; actives 4.4% (n = 360,000); Potency, µM (top dose mostly 114 µM), for the others: top-dose activity change, negative = inhibition, actives largely listed as inhibitors; AlphaScreen BAZ2B-H3K14Ac peptide displacement; AID 504333; note: % is set by controls: 0 for no effect and ±100 for the full control effect; nearly all actives have a fitted effect of over 60% in size
#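 BAZ2B (50 nM) with biotin-H3(5-23)K14Ac peptide (50 nM) in PBS pH 7.4, 0.01% Tween-20, preformed 30 min, then compound 30 min at room temperature; top concentration 110uM. AlphaScreen streptavidin donor/nickel chelate acceptor beads (10 ug/mL final), 20 min dark, signal read.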
# G9a block = inhibitors of human histone lysine methyltransferase G9a; Q96KQ7; G9a H3K9 monomethylation, AlphaScreen, 2 h; Potency, µM (highest dose often 102 µM), inactives show at the top dose activity, negative = inhibition, actives largely listed as inhibitors; actives 8.8% (n = 350,000); note: % is set by controls: 0 for no effect and ±100 for the full control effect; nearly all actives have a fitted effect of over 75% in size
# Target sequence (Q96KQ7 913-1193 limits assumed): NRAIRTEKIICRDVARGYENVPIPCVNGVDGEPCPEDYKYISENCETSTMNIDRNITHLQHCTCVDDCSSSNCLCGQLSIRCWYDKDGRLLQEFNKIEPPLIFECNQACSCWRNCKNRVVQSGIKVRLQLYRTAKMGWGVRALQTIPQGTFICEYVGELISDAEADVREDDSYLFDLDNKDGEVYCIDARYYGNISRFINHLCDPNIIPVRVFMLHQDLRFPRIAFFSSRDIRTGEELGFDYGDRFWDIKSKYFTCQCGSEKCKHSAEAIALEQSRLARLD
#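 Readings reflect AlphaScreen signal from monomethyl-H3K9 antibody detection. HMT at 20 nM; substrate b-H3K9 500 nM; cofactor SAM 20 uM; 2 h RT reaction; compounds tested as titrations in qHTS with 15 min preincubation.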
# JMJD2A Tudor = JMJD2A Tudor domain (human) inhibition; O75164; AlphaScreen JMJD2A-Tudor / H3K4me3 peptide binding; Potency, µM (titrated, usually from 114 µM), without a hit: top-dose activity change, negative = inhibition, most hits filed as inhibitors; actives 4.4% (n = 390,000); AID 504339; note: % is set by controls: 0 for no effect and ±100 for the full control effect; nearly all actives have a fitted effect of over 50% in size
# Active calls of the source: *; ? = inconclusive; / = not tested or not shown; ! = not active in a repeat; [ ] = dose if it differs, or a comment. A selection: hits, their analogues and other compounds. The true share with any hit is near 12%. Calls come from the whole dose curve; as a rule, active = well fitted curve in the direction sought with a large enough effect; inconclusive = small, poorly fitted or top-dose-only effect, or another doubt; inactive = no such curve, though single readings can be large; an effect the other way counts as inactive or inconclusive. Potency is the fitted concentration of half-maximal effect.
SMILES,L3MBTL1 inh,Sfp inh,HP1b binding inh,BAZ2B inh,G9a block,JMJD2A Tudor
CCCC(c1nnnn1C1CCCCC1)N1CCN(C2CCCC2)CC1 (stereo unspecified),/,3%,11%,?,?,-33%
O=[N+]([O-])c1ccc(S(=O)(=O)CC(CN2CCCCC2)N2CCCCC2)cc1 (stereo unspecified),-1%,0%,12%,-22%,35µM*,-18%
O=C(CSCc1cc(=O)n2ccsc2n1)Nc1ccc(F)cc1,/,13%,35%,-13%,48%,-8%
COc1cccc(-c2nc(NCc3cccs3)c3ccccc3n2)c1,/,15%,/,/,-40%[0.501 µM],/
CCN(CC(=O)Nc1ccc(OC)cc1)C(=O)C1CCN(C(=O)c2ccc(Cl)cc2)CC1,5%,/,30%,8%,-8%[59 µM],-8%
Cc1cc(NC(=O)c2cc(-c3ccccn3)nc3ccc(Br)cc23)no1,/,-24%,33%,71µM*,/,-12%
O=C(c1noc2c1CCCCC2)N1CCN(c2cccc(C(F)(F)F)c2)CC1,/,/,46%,18%[57.1 µM],-2%[59 µM],19%
CC(C)(C)c1cn(-c2ccc(Cl)cc2)c(=S)[nH]1,/,6%,4%,-3%,2µM*,35µM*
CCCCNC(=O)C(c1ccc(OCC(=O)OC)c(C(=O)OC)c1)N(CCc1ccccn1)C(=O)CCCCCN1C(=O)NC(c2ccc(-c3ccccc3)cc2)C(C(=O)OCc2ccccc2)=C1C (stereo unspecified),/,15%,/,/,/,/
Cc1ccc([N+](=O)[O-])cc1S(=O)(=O)Nc1ccc(-c2ccc(N3CCCC3)nn2)cc1,-7%,/,2%,-1%,-2%[2.33 µM],-26%
CCOC(=O)c1c(C)c(C(=O)Nc2ccc(N(C)C)cc2)c(C)n1CC,-14%,-7%,-10%,?,2µM*,?
CCOC(=O)c1c(C)[nH]c(C)c1C(=O)COC(=O)Cc1n[nH]c(=O)c2ccccc12,-5%,/,34%,/,/,-9%
O=C1C(c2ccc(F)cc2)N(CCc2ccccc2)C(=O)CN1C1CCCCCC1 (stereo unspecified),/,/,21%,-1%,8%[59 µM],-4%
Cc1ccc(-c2nc3ccccc3nc2-c2ccccc2)cc1,25%,-19%,114%,10%,/,82%
CNCCCCOc1ccccc1-c1ccccc1,-17%,?,?,56µM*,?,0.63µM*
O=c1cc(O)n(C2CCCCCC2)c(=O)[nH]1,/,-12%,61%,-1%,?,1%
C=CCc1cc(/C=C/c2nc(O)c([N+](=O)[O-])c(=O)[nH]2)cc(OC)c1O,?,-7%,-6%,?,50µM*,-26%[57.1 µM]
COCc1cc(C)nc(SCC(=O)c2ccc(O)c(O)c2)c1C#N,-4%,56µM*,1%,-38%,10µM*,22µM*
COc1cc(C(=S)N2CCOCC2)cc(OC)c1OS(=O)(=O)c1ccc(Cl)cc1,1%[2.29 µM],45µM*,?,-5%,-12%[0.501 µM],-33%
CC(C)CN(C(=O)CSc1nncn1-c1ccccc1)c1c(N)n(CC(C)C)c(=O)[nH]c1=O,/,-2%,34%,-1%,18%[59 µM],-6%
Cc1ccc(C)c(N2CCN(C(=O)CSc3ccsc3[N+](=O)[O-])CC2)c1,?,3%,-16%,?,32µM*,?
NCCS,13%,79µM*!,?,4%,14µM*,-12%
Cc1ccccc1C(=O)Nc1ccccc1-c1nnn(CC(=O)Nc2ccc3c(c2)OCCO3)n1,15%,56µM*,15%,6%,19%[12.7 µM],-12%
CC(C)Cc1ccc(S(=O)(=O)Nc2cccnc2)cc1,7%,11%,43%,-8%,18%,-3%
Nc1nc(Cl)nc2c1ncn2[C@@H]1O[C@H](COP(=O)(O)OP(=O)(O)OP(=O)(O)O)[C@@H](O)[C@H]1O,/,/,/,/,27µM*,/
SMILES,L3MBTL1 inh,Sfp inh,HP1b binding inh,BAZ2B inh,G9a block,JMJD2A Tudor
CCC(=O)N1CCN(c2ccc(Cl)cc2NC(=O)c2ccc([N+](=O)[O-])o2)CC1,/,8%,7%,-13%,?,-12%
C=CCN1C(c2ccc(OCC)cc2)=CS/C1=C(\C#N)c1nnc2n1CCCCC2,-6%,?,-5%,?,3.5µM*,?
Cc1cccc(NC(=O)c2ccc(OCc3c(C)noc3C)cc2)n1,8%,/,20%,6%,2%[12.7 µM],-6%
CCOC(=O)c1c(C)[nH]c(C)c1C(=O)COc1ncnc2ccccc12,/,11%,-22%,/,?,16µM*
Cn1c(=O)c2c(SCC(=O)NCc3ccco3)nc(-c3ccccc3Cl)nc2n(C)c1=O,/,1%,3%,-14%,54%,-22%
Clc1ccccc1CSc1nnc(-c2ccccn2)n1Cc1ccco1,-1%,56µM*,0%,56µM*,?,56µM*
Cc1ccsc1C1NC(=O)c2c(sc3c2CCCC3)N1 (stereo unspecified),-5%,45µM*,-15%,-7%,?,?
COc1ccc(C(=O)NCC(c2ccc(N(C)C)cc2)N2CCc3ccccc32)cc1OC (stereo unspecified),/,/,?,20µM*,25µM*,20µM*
COc1ccc(-n2c(-c3ccc(Cl)cc3)c[nH]c2=S)cc1,/,56µM*,20%,?,?,-22%
COc1ccc(-c2nc(-c3ccc(Br)o3)no2)cc1OC,0%,-13%,34%,8%,-10%[59 µM],-9%
CC(C)CCSc1cc(NCCO)c([N+](=O)[O-])c2nonc12,-8%,-13%,22%,-33%,50µM*,-31%
COc1cc(/C=C2\N=C(C)OC2=O)cc(Cl)c1OC(C)=O,/,?,11%,1%,40µM*,-1%
COC(=O)c1ccc(NC(=O)C(=O)NCC(c2cccnc2)N2CCc3ccccc32)cc1 (stereo unspecified),/,/,11%,-30%,-8%[59 µM],-25%
Cc1ccc(N2CCN(/N=C/c3ccccc3)CC2)cc1,-11%,19%,13%,-37%,2%,-26%
Cc1ccc(C)c(NC(=O)C(Cc2ccccc2)n2cccc2)c1 (stereo unspecified),/,/,34%,-14%,10%[59 µM],-6%
CC1CCN(C(=O)CSc2ccc(-c3cccnc3)nn2)CC1,/,0%,25%,-4%,19%[12.7 µM],-11%
COc1ccc2c(c1)CC/C(=C\Nc1ccc3c(c1)OCO3)C2=O,/,22µM*,?,?,2.5µM*,?
Cc1cc(=O)[nH]c(-n2[nH]c(C)cc2=O)n1,-4%,22µM*,48%,11µM*,-40%[0.0925 µM],45µM*
COc1ccc(C(NC(=O)c2ccco2)c2ccc(OC)c(OC)c2)cc1OC,-2%,4%,26%,10%,4%,-6%

# Compound activity as filed in PubChem BioAssay.
